In all, about 300,000 compounds went through this assay and about 1,200 (0.4%) were called active. Roughly 3% stayed inconclusive and do not appear here. What follows is part of a selection rich in actives, with near analogues and random picks from the rest. Unmarked numbers belong to inactive results. The call rests on the fitted dose curve; in most records, active means well fitted inhibition curve with a large enough effect; inconclusive means small, poorly fitted or top-dose-only effect, or another doubt; inactive means no such curve, though single readings can be large or run the other way.
Potency means the concentration at half of the fitted maximal effect.

The experiment concerns the target Lysosomal alpha-glucosidase (Homo sapiens) (UniProt P10253). Briefly: qHTS Assay for Inhibitors and Activators of Human alpha-Glucosidase Cleavage of Glycogen.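 Further: the screen sought inhibitors and activators.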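 On activity change, negative = inhibition: 0% = full enzyme reaction and -100% = no-enzyme basal signal.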 The note with it: recombinant GAA, glycogen substrate, Amplex Red glucose oxidase fluorescence; series mostly up to 76.3 µM; activity change, negative = inhibition: at the top concentration. The text has this: NIH Chemical Genomics Center [NCGC] NIH Molecular Libraries Probe Production Centers Network [MLPCN] MLPCN Grant: R03 MH084841-01 Assay Submitter (PI): Wei Zheng NCGC Assay Overview: Alpha-glucosidase is responsible for the hydrolysis of terminal, non-reducing 1,4-linked alpha-D-glucose residues, which releases alpha-D-glucose. It is a lysosomal hydrolase that is required for the degradation of a small percentage (1-3%) of cellular glycogen in humans. Deficiency of this enzyme results in glycogen-storage disease type II (GSDII), also referred to as Pompe disease, an autosomal recessive disorder. Structurally normal glycogen is accumulated in the lysosomes and cytoplasm in affected patients, primarily in muscle tissues. Excessive glycogen storage within lysosomes may interrupt normal functioning of other organelles and leads to cellular injury. In turn, this leads to enlargement and dysfunction of the entire organ involved (eg: cardiomyopathy and muscle weakness). It has been reported that the improper folding and trafficking of alpha-glucosidase resulting from genetic mutations may account for a significant number of Pompe patients. […] We optimized this alpha-glucosidase assay in 1536-well plate format for identification of novel small molecule inhibitors or activators with structures other than the sugar analogs in order to develop new pharmacological chaperones. Previous assays of alpha-Glucosidase have utilized a non-natural fluorescent substrate to probe enzyme activity. The present assay measures enzyme activity on glycogen using a coupled-assay system to glucose oxidase.
NCGC Assay Protocol Summary: This is an enzyme assay using glycogen from bovine liver (Sigma catalog #: G0885) as the substrate and recombinant human alpha-glucosidase as the enzyme preparation. Upon hydrolysis of the substrate, the glucose product can be detected using the Amplex Red Glucose Oxidase Assay Kit (Invitrogen catalog #: A22189). The product of this reaction can be read with a fluorescence plate reader with an excitation at 573 nm and an emission at 610 nm. Data were normalized to the controls for basal activity (without enzyme) and 100% activity (with enzyme). The AC50 values were determined from concentration-response data modeled with the standard Hill equation. Assay buffer for enzyme reaction: 50 mM citric acid (titrated with potassium phosphate to pH 5.0), 0.01% Tween-20 (pH 5.0 is an optimal condition for this enzyme assay) Assay buffer for Amplex Red reaction: Tris-HCl, pH 7.5 1536-well assay protocol for the alpha-glucosidase assay: (1) Add 2 ul/well alpha-glucosidase enzyme solution (4 nM final) (2) Add 23 nL compounds in DMSO solution. The final titration was 0.7 nM to 77 uM. (3) Add 1 ul of glycogen substrate solution (30 ug) (4) Incubate at 37 C for 40 min (5) Add 2 ul tris-HCl buffer with Amplex Red reagents (6) Incubate 45 min at room temperature. (7) Detect the assay plate in a ViewLux plate reader (PerkinElmer) with Ex=573 nm and Em=610nm. Keywords: Alpha-glucosidase, Pompe Disease, pharmacological chaperone, chaperone therapy, high throughput screening, alpha-glucosidase inhibitor, MLSMR, MLSCN, NIH Roadmap, qHTS and NCGC
A general note: qHTS replaces the single test concentration by a dilution series.
With `COc1cc(Nc2nc(-c3ccc(OC)c(OC)c3)nc3ccccc23)cc(OC)c1`, the “activity change, negative = inhibition” value is 2.34%.

As to `Cc1ccc(CCNC(=O)C2CCN(c3nnc(-n4cccc4CNc4ccc(C)cc4)s3)CC2)cc1`, the “activity change, negative = inhibition” value is -6.93%. In the case of `Cc1ccc(CSc2nc3cccnc3n2Cc2ccc(C(=O)NC3CC3)cc2)cc1`, the “activity change, negative = inhibition” value is -6.11%. For `COC(=O)c1cccc(Cn2nnc3sc4c(c3c2=O)CCC(C(C)(C)C)C4)c1` (stereo not drawn), the “activity change, negative = inhibition” value was 7.54%. In the case of `OCCN(Cc1ccccc1)Cc1ccc(Cl)cc1`, the “activity change, negative = inhibition” value was 7.32% [at 76.4 µM]. For the compound `CC(=O)Nc1ccc(S(=O)(=O)NNC(=O)CCc2ccccc2)cc1`, the “activity change, negative = inhibition” value was -0.0961% [at 76.4 µM]. Same read-out and setting: in the case of `Oc1ccc(Br)cc1/C=N/Nc1ccccn1` it was -5.32% [at 76.4 µM].

Consider `O=S(=O)(c1ccc(Br)cc1)c1nnn2c1nc(N1CCOCC1)c1sccc12`, for which the “activity change, negative = inhibition” value is 17.4%. Regarding `O=[N+]([O-])c1cc(-c2nc(-c3ccccc3)no2)ccc1NCc1ccco1`, the “activity change, negative = inhibition” value was -4.02%. Regarding `CCOc1ccc(C2CC(=O)c3c([nH]c(C(=O)OCc4ccccc4)c3C)C2)cc1` (stereo not drawn), the “activity change, negative = inhibition” value was 8.54%. As to `CCc1ccc(NC(=O)C2CCCN2S(=O)(=O)c2ccc3nc(-c4ccccc4)[nH]c3c2)cc1` (stereo not drawn), the “activity change, negative = inhibition” value was -14.4%. In the case of `Cn1c(=O)n(C)c2cc(CNc3ccc(N4CCOCC4)c(C(=O)O)c3)ccc21`, the Potency was 9.92 µM (active).

`COc1ccc(-c2csc(Nc3ccc(O)cc3)n2)cc1`: the Potency is 11.2 µM (active). For the compound `N#C/C=C\Oc1ccc(Cl)cc1N`, the Potency is 9.92 µM (active). With `C=CCNC(=S)NNc1ncnc2sc3c(c12)CC(C)(C)OC3`, the Potency is 11.2 µM (active).

Regarding `CCOC(=O)C(=CNNc1ccsc1C(=O)OC)C(=O)OCC`, the Potency is 14 µM (active).

With `O=C(CS(=O)(=O)c1ccc(C(F)(F)F)cn1)NNC(=O)c1ccccc1`, the “activity change, negative = inhibition” value is -2.4% [at 76.4 µM]. In the case of `COc1ccc(N2CCN(c3cc(C)nc4nncn34)CC2)cc1`, the “activity change, negative = inhibition” value is 9.48%.

On to `Cc1ccc(NNC(=O)c2cccs2)cc1Cl`, for which the Potency was 14.1 µM (active). The same measure, in the same setting: to `O=c1[nH]c(=S)[nH]c2[nH]c(=S)[nH]c12` belongs 39.8 µM (active). Take `CC(=O)Nc1ccc(NC(=O)CCCc2nc(-c3ccc(C(C)(C)C)cc3)no2)cc1`: the “activity change, negative = inhibition” value was 12.5%.

Take `Cc1ccc(Nc2nnc(SCc3ccccc3)s2)cc1`: the “activity change, negative = inhibition” value was 4.5% [at 76.4 µM]. For the compound `N#CCCn1ncc2ccccc21`, the “activity change, negative = inhibition” value is 1.77% [at 76.4 µM].

With `O=C(Nc1ccc2nc(SCC(=O)N3CCCc4ccccc43)sc2c1)c1ccc(Cl)cc1`, the “activity change, negative = inhibition” value was -2.34%.

Consider `Cc1ccc(/C=N/NC(=O)CSc2nc3ccccc3o2)cc1`, for which the “activity change, negative = inhibition” value was -4.49% [at 76.4 µM]. Regarding `CCS(=O)(=O)N1CCc2cc(C(=O)NCc3ccc(OC)cc3)ccc21`, the “activity change, negative = inhibition” value is 14.8%. Take `COc1ccccc1CNC(=O)c1ccc(NC(=O)N2CC(C)Sc3ccccc32)cc1` (stereo not drawn): the “activity change, negative = inhibition” value was -7.96%. Same read-out and setting: to `COc1ccc(NC(=O)NC(C)c2c(-n3cccc3)sc(C)c2C)cc1OC` (stereo not drawn) belongs 8.49%; to `COc1ccc(N2CCN(S(=O)(=O)c3ccc4c(c3)NC(=O)C(C)C(=O)N4)CC2)cc1` (stereo not drawn), 7.77%; to `COc1ccc(S(=O)(=O)Nc2cc3c(C(=O)OC(C)C)c(C)oc3c3ccccc23)cc1`, 11.4%. As to `Nc1ccc(-c2sc(N)nc2-c2ccccc2)cc1`, the Potency was 14 µM (active).

Take `O=C(CN1CCOCC1)Nc1ccccc1`: the “activity change, negative = inhibition” value is 4.65% [at 76.4 µM]. With `COc1ccc(NC(=O)N2CCC(Cc3ccccc3)CC2)cc1`, the “activity change, negative = inhibition” value is 17.3% [at 76.4 µM]. Regarding `O=[N+]([O-])c1ccc(N2CCN(c3ccc(O)cc3)CC2)c(Cl)c1`, the Potency is 10 µM (active). For the compound `COc1ccc(CNC(=O)COCc2cc(-c3cccs3)on2)cc1OC`, the “activity change, negative = inhibition” value was 16%. Same read-out and setting: to `CCC(C)NC(=O)C1c2ccccc2Oc2ccccc21` (stereo not drawn) belongs 19.6% [at 76.4 µM]. Turning to `Cc1ccc(-c2cc(N)n(Cc3cccc(Cl)c3)n2)cc1`, the “activity change, negative = inhibition” value was -10.6%. As for `COC(=O)c1cc(S(=O)(=O)N2CCN(c3cc(Cl)ccc3C)CC2)c[nH]1`, the “activity change, negative = inhibition” value is 5.27%. Still for that read-out and setting: in the case of `CCn1c(SCC(=O)N/N=C/c2ccncc2)nc2ccccc21` it was 0.69% [at 76.4 µM]; in that of `Nc1ccc(-c2nnc(-c3ccccc3)o2)cc1`, -7.39%.

With `CC(CC(=O)N1CCN(c2ccccc2)CC1)c1ccccc1` (stereo not drawn), the “activity change, negative = inhibition” value is 7.33% [at 76.4 µM].

In the case of `Cc1ccc(Nc2ccccc2N)cc1`, the Potency is 50.1 µM (active). On to `CCN(C(=O)CSc1nnc(C)n2c1cc1occc12)c1ccccc1`, for which the “activity change, negative = inhibition” value is -18.8%. As for `COc1ccccc1C(=O)Nc1c(C(=O)N(C)Cc2ccccc2)sc2nc(C)c(Cl)c(C)c12`, the “activity change, negative = inhibition” value was -19.2%. For `CCN(CC)S(=O)(=O)c1ccc(N2CCOCC2)c(C(=O)O)c1`, the “activity change, negative = inhibition” value is 1.48% [at 76.4 µM]. With `Cc1ccsc1CN(C(=O)c1oc2ccc(Br)cc2c1C)C1CCS(=O)(=O)C1` (stereo not drawn), the “activity change, negative = inhibition” value was 4.76%. Still for that read-out and setting: to `CCCS(=O)(=O)c1c(Nc2ccccc2C)sc(C(=O)c2ccccc2)c1N` belongs -9.74%. As for `COc1ccc(-c2noc(CSc3nc4ccc(C)cc4[nH]3)n2)cc1`, the “activity change, negative = inhibition” value was -11%. Still for that read-out and setting: in the case of `CC1=C(C(=O)OCc2ccc(C)cc2)C(c2ccccc2Cl)CC(=O)N1` (stereo not drawn) it was 8.08%; in that of `CCOC(=O)c1c(NC(=O)/C(C#N)=C/c2ccccc2)sc2c1CCC2`, 0.505%; in that of `Cc1cc(N/N=C/c2ccccc2F)c2ccccc2n1`, -19.4% [at 76.4 µM].

As for `O=C(Nc1cc(N2CCOCC2)ncn1)NC1(C(F)(F)F)Oc2ccc(Cl)cc2O1` (stereo not drawn), the Potency is 11.1 µM (active).

`O=C(Nc1ccccc1)Nc1ccc(C(F)(F)F)cn1`: the “activity change, negative = inhibition” value was 5.88% [at 76.4 µM].

The values above are taken from PubChem BioAssay AID2100 (National Center for Advancing Translational Sciences (NCATS), 2009).
